# Experiments:
# Test in all cases: DAPPL (digital affinity profiling via proximity ligation, sequencing); 10 mM Tris-HCl pH 7.5, 50 mM NaCl, 1 mM DTT, 4% glycerol, room temperature, 30 min; GST-TFs on glutathione beads, 16-mer random dsDNA library, 0.1% formaldehyde crosslink after washing; high values mean tight binding
# Details in all cases: protein: recombinant; tags: N-terminal GST; dsDNA, one strand shown
# [1] = biological target: T1, FLI1 (Homo sapiens, UniProt Q01543 1-452)
# T1 sequence: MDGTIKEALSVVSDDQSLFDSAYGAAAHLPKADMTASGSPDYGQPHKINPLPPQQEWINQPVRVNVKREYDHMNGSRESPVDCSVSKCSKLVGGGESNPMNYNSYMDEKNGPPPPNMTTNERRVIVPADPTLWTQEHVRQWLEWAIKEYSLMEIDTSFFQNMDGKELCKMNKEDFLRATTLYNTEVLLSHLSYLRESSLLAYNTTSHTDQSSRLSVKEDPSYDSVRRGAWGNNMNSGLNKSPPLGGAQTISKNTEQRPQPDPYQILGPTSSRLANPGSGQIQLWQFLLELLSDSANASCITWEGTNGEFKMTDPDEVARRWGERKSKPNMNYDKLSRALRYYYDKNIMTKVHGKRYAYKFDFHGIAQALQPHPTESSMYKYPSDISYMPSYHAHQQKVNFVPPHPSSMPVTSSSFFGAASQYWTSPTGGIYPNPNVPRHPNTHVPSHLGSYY
# Method in brief: (§1)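 After expression in yeast as GST fusions, human transcription factors were bound to glutathione beads, DNA-barcoded and mixed with a tag-only sample. The pools were incubated with 200 nmole of a 16-mer random double-stranded DNA library in Tris/NaCl/DTT/glycerol buffer (30 min, room temperature), washed and crosslinked with 0.1% formaldehyde. Proximity ligation with BsaI/T4 ligase ran for 1 h at 37 °C, before PCR amplification and sequencing on an Illumina NextSeq500. Binding signal is a hexamer's read frequency for a factor divided by its frequency for the tag-only sample.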
# [2] = biological target: T2, ELK1 (Homo sapiens, UniProt P19419 1-428)
# T2 sequence: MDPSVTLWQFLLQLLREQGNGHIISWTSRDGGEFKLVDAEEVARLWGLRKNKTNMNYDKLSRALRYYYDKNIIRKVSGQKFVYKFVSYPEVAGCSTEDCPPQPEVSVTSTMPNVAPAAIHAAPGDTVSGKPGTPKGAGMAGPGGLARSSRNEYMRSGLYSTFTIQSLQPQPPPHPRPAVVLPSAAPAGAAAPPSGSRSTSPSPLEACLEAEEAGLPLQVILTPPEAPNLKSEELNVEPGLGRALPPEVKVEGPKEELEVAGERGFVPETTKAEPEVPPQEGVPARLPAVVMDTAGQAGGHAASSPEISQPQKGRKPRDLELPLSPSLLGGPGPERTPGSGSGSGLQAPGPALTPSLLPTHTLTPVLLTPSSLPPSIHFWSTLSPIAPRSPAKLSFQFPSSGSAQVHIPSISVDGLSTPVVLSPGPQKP
# Method in brief: as §1
# [3] = biological target: T3, GABPA (Homo sapiens, UniProt Q06546 1-454)
# T3 sequence: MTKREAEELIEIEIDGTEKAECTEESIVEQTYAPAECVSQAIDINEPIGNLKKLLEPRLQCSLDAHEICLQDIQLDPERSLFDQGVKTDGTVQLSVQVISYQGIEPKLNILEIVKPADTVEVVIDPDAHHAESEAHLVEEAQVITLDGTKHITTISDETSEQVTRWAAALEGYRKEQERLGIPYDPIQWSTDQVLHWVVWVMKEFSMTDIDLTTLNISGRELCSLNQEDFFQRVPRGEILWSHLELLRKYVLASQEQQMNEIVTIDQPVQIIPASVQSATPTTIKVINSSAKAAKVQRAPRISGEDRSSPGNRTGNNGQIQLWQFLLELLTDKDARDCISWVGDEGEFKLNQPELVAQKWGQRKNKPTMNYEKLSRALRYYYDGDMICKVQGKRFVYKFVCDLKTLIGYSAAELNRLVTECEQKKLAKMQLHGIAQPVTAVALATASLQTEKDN
# Method in brief: as §1
# [4] = biological target: T4, ERG (Homo sapiens, UniProt P11308 1-479)
# T4 sequence: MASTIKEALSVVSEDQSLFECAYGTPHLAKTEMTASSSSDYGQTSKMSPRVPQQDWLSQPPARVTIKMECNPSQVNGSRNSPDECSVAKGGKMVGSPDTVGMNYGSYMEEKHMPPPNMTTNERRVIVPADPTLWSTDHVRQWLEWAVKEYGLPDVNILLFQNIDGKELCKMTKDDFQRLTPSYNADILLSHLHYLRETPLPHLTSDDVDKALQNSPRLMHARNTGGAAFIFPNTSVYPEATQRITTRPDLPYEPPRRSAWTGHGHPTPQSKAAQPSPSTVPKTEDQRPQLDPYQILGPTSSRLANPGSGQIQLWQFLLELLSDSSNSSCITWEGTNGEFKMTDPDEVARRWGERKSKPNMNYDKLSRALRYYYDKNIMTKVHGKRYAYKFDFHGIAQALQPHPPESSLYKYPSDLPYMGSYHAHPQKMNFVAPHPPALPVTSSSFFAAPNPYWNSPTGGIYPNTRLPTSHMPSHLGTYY
# Method in brief: as §1
# [5] = biological target: ELF1 (Homo sapiens, UniProt P32519 1-619)
# Method in brief: as §1
# [6] = biological target: T5, EHF (Homo sapiens, UniProt Q9NZC4 1-300)
# T5 sequence: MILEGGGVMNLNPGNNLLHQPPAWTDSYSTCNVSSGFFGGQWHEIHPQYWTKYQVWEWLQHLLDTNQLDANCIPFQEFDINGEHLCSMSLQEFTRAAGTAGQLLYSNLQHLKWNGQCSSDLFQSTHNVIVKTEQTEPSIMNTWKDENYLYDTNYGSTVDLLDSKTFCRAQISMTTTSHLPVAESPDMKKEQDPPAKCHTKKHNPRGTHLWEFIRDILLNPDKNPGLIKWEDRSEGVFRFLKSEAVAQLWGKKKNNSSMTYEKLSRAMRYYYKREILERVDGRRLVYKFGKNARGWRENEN
# Method in brief: as §1
# [7] = biological target: SPI1 (Homo sapiens, UniProt P17947 1-270)
# Method in brief: as §1
# [8] = biological target: SPIB (Homo sapiens, UniProt Q01892 1-262)
# Method in brief: as §1
# [9] = biological target: T6, ELK3 (Homo sapiens, UniProt P41970 1-407)
# T6 sequence: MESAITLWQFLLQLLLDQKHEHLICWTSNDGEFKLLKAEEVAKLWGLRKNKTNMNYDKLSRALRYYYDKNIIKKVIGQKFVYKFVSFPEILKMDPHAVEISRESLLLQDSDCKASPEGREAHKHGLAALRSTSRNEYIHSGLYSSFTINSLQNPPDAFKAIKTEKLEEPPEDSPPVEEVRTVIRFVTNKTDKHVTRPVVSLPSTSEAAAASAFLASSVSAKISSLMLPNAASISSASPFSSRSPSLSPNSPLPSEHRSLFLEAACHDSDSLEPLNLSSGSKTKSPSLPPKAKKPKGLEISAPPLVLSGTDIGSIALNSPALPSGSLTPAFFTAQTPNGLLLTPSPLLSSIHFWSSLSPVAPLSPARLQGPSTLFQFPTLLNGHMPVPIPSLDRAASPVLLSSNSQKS
# Method in brief: as §1
# Sequence of ELF1 (P32519 whole entry): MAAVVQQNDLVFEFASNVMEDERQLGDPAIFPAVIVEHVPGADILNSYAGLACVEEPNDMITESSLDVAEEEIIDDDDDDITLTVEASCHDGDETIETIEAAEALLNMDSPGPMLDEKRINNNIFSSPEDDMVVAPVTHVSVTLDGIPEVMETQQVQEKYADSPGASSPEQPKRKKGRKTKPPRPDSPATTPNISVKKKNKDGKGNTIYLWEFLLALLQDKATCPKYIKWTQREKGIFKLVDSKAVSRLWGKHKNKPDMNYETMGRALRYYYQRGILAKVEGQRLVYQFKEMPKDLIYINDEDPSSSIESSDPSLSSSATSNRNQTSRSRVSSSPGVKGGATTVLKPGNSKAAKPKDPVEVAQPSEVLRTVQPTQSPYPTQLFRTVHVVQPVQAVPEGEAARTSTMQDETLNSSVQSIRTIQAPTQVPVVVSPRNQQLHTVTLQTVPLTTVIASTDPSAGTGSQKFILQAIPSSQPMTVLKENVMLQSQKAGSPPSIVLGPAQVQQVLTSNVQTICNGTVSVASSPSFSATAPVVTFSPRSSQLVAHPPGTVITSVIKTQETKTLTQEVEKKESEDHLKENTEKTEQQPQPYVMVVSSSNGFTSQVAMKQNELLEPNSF
# Sequence of SPIB (Q01892 whole entry): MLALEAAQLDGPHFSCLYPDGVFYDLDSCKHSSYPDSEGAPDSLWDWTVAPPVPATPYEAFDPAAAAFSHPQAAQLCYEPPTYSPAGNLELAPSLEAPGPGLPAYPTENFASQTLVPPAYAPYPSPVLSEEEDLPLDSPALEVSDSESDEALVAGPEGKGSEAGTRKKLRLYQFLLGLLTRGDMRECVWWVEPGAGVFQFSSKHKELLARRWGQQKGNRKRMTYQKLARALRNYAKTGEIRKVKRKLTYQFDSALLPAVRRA
sequence,measurement,setting,value
CTGGCA,binding signal,[1],"1.33 fold enrichment (6-mer frequency, TF over GST control)"
same,binding signal,[2],"1.28 fold enrichment (6-mer frequency, TF over GST control)"
same,binding signal,[3],"1.39 fold enrichment (6-mer frequency, TF over GST control)"
same,binding signal,[4],"1.2 fold enrichment (6-mer frequency, TF over GST control)"
same,binding signal,[5],"1.26 fold enrichment (6-mer frequency, TF over GST control)"
same,binding signal,[6],"1.23 fold enrichment (6-mer frequency, TF over GST control)"
same,binding signal,[7],"1.22 fold enrichment (6-mer frequency, TF over GST control)"
same,binding signal,[8],"1.29 fold enrichment (6-mer frequency, TF over GST control)"
same,binding signal,[9],"1.43 fold enrichment (6-mer frequency, TF over GST control)"

# Reference: paper PMC7862700, “An all-to-all approach to the identification of sequence-specific readers for epigenetic DNA modifications on cytosine”
